Hits are enriched below; roughly 3.1% of the tested compounds scored in any of these assays.
PAFAH1B2 inh = inhibitors of human PAFAH1B2. P68402. recombinant PAFAH1B2, FP-rhodamine activity probe, fluorescence polarization. inhibition, % at 3.39 µM. 1.2% of 340,000 active. AID 492953;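 active = inhibition above the mean of all tested compounds plus 3 SD, cut at about 24% in these data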;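 also: 0% = enzyme with DMSO and 100% = wells lacking PAFAH1B2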
eLon inh = E. coli protease La inhibition | P0A9M0 | purified E. coli Lon protease, fluorescence polarization | inhibition, % at 7.94 µM | 0.42% of 360,000 active | AID 602123; in the data active = inhibition above about 13%, passing the limit was not always enough;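 also: 0% = enzyme with probe and DMSO and 100% = no enzyme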
pPAFAH inh = inhibitors of human plasma PAF acetylhydrolase (pPAFAH); AID 463082; 1.5% of 330,000 active; inhibition, % at 3.39 µM; recombinant pPAFAH, FP-rhodamine probe fluorescence polarization; Q13093;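 active = inhibition above the mean inhibition across the screen plus 3 SD, cut at about 25% in these data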;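 also: inhibitors block binding of the rhodamine activity-based probe so polarization drops; 0% = enzyme with DMSO and 100% = wells lacking pPAFAH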
PAFAH1B3 FP inh = PAFAH1B3 (human) inhibition. 0.28% of 340,000 active. Q15102. inhibition, % at 3.39 µM. recombinant PAFAH1B3, FP-rhodamine probe, fluorescence polarization;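 active = inhibition above the screen-wide average of all tested compounds plus 3 SD, cut at about 25% in these data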;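 also: 0% = enzyme with DMSO only and 100% = wells lacking PAFAH1B3 protein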
PAFAH2 FP inh = inhibitors of human PAFAH2; Q99487; 0.99% of 340,000 active; inhibition, % at 3.39 µM; AID 492956; recombinant PAFAH2, FP-rhodamine activity probe, fluorescence polarization;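 active = inhibition above the mean over all tested compounds plus 3 SD, cut at about 30% in these data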;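 also: inhibitors block probe labeling of enzyme so polarization drops; 0% = enzyme with DMSO and 100% = wells lacking PAFAH2 protein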
Rin1-Abl PPI inh = inhibitors of human Rin1-Abl protein interaction; TR-FRET Rin1/Abl binding, biochemical; AID 588664; 0.4% of 360,000 active; inhibition, % at 7.35 µM; in the data active = inhibition above about 5%, passing the limit was not always enough
Starred values were filed as active, the others as inactive; · = not tested or not shown.

SMILES	PAFAH1B2 inh	eLon inh	pPAFAH inh	PAFAH1B3 FP inh	PAFAH2 FP inh	Rin1-Abl PPI inh
CC(=O)NCCCNS(=O)(=O)c1ccc(C)cc1	7	-4	1	5	1	2
CC1(C)OC(=O)C2=C(C[C@@H](C3CC3)O[C@@H]2C2CC2)O1	·	5	·	·	·	·
O=C(c1ccc(CSc2ccc(Cl)cc2)o1)N1CCOCC1	·	-9	·	·	·	5
O=C(CN1c2ccccc2Sc2ccccc21)NNC(=S)Nc1ccc(Cl)cc1Cl	-2	9	34*	-3	4	-1
CN(CC(=O)Nc1ccc(Cl)c(C(F)(F)F)c1)C(=O)CCCNC(=O)c1ccc(Cl)cc1	53*	7	31*	3	1	-1
Cc1c(N=C2C=C(Br)C(=O)C(Br)=C2)c(=O)n(-c2ccccc2)n1C	35*	-5	·	2	16	8
Cc1cc(NC(=O)CSCC(=O)Nc2cc(C(F)(F)F)ccc2N2CCOCC2)no1	26*	9	2	1	-5	2
CCOc1ccc(C2C=C(c3ccccc3)Nc3nnnn32)cc1 (stereo unspecified)	3	1	-1	-7	3	4
COc1ccc(NS(=O)(=O)c2cccc(C(=O)NNC(=O)CNC(=O)c3ccccc3Cl)c2)cc1	-4	-3	·	4	-7	0
O=C(C[C@H]1C/C=C\CC[C@H](Cc2ccc(F)cc2)C(=O)O[C@@H](c2ccccc2)CNC1=O)N[C@@H](CO)Cc1ccccc1	25*	-6	4	6	8	1
Cc1noc(NS(=O)(=O)c2ccc(NC(=O)CC34CC5CC(CC(Br)(C5)C3)C4)cc2)c1C	33*	3	-5	5	10	-1
CCOC(=O)C1Nc2c(F)cc(C)cc2C2C=CCC12 (stereo unspecified)	·	·	10	·	·	·
O=C(NCC(c1ccco1)N1CCCC1)c1cccc(S(=O)(=O)Nc2ccc(Br)cc2)c1 (stereo unspecified)	4	-10	28*	6	3	1
O=C(Cc1ccccc1)Nc1ccc(N2CCCC2)cc1	-4	-12	33*	2	5	0
CCc1cc2ccccc2nc1SCC(=O)Nc1cc(OC)c(OC)cc1C(=O)O	14	-14	33*	9	16	-11
Cn1cc(S(=O)(=O)Nc2cccc3ccccc23)c(=O)n(C)c1=O	-1	-8	4	9	-3	-3
FC(F)Oc1ccc(N=C2SCC3CCCCN23)cc1 (stereo unspecified)	1	1	33*	13	7	2
COc1ccc(NC(=O)COC(=O)CC2CCCC2)cc1Cl	-4	2	27*	9	43*	0
CC(=O)Nc1ccc(NC(=O)COC(=O)/C=C/c2ccc3c(c2)OCO3)cc1	1	-6	0	2	-7	2
CSc1ccc(CCNC(=O)c2ccc(CS(=O)Cc3ccc(Cl)cc3)o2)cc1 (stereo unspecified)	6	-1	30*	4	-2	-5
COc1ccc(S(=O)(=O)N2CCCC(C(=O)NCCN3CCOCC3)C2)cc1C (stereo unspecified)	5	1	-4	2	2	0
CCOc1ccc(-n2cc(-c3ccccc3)c3c(=O)[nH]cnc32)cc1	2	-11	16	6	0	0
CC1CCCN(C(=O)c2cc(S(=O)(=O)N3CCCCC3)c[nH]2)C1 (stereo unspecified)	-2	-9	5	12	8	2
Cc1cc(C)c2c(CC(=O)NNC(=O)c3ccccc3)coc2c1	-1	-14	8	1	-2	0
CC(=O)NN1C(=O)/C(=C\c2ccc(Br)o2)SC1=S	-4	5	27*	0	3	1
Cc1cccc(NC(=S)NCC(C)CSc2ccc(Cl)cc2)c1 (stereo unspecified)	10	-9	-10	2	-8	-1
O=C1CCC(=O)N1c1ccc(S(=O)(=O)Nc2ccc(Br)cc2)cc1	6	5	33*	-4	-10	1
CCN(CC)C(=O)COC(=O)c1cc(-c2ccco2)nc2ccccc12	3	17	·	8	17	-2
Nc1cc(C(=O)O)ccc1Nc1ccccc1	0	-2	27*	9	2	6
COc1ccc(C(=O)NC(=S)NCc2ccccc2)cc1OC	4	-7	30*	9	-2	3
